# In PubChem BioAssay:
# Activity calls are given as the source filed them. Unless noted, the rule behind the calls is not given here.
# Experiments:
# [1] = tested on: Wnt5a (protein binding on small-molecule microarray); assay: Wnt5a binders on small-molecule microarray, primary screen, biophysical, 635/667 nm fluorescence (AID 1142); settings: 635 nm fluorescence, higher = more signal;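 note: fluorescence read at 667 nm with signal to noise per printed feature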
# [2] = cell viability in Huh7 cells, primary screen, cytotoxicity control for HCV replication inhibitor project, CellTiter-Glo luminescence, basal, 48 h (AID 1143); settings: Huh7 HCV replicon, higher = more signal, called active from +8 up or from −8 down;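 note: Huh7 hepatoma cells carrying a hepatitis C replication reporter with no stimulus; test concentration not given here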
# [3] = P. aeruginosa biofilm formation inhibitors, primary screen, PAO1 strain, BacTiter-Glo luminescence, LB-PBS (AID 1144); settings: 12 h, higher = more signal
# [4] = CREB reporter modulators without forskolin, primary screen, cell-based, PC12, CRE-LacZ reporter, unstimulated (AID 1145); settings: no forskolin, luminescence, 4.5 h, higher = more signal, called active from +8 up or from −8 down
# [5] = CREB reporter modulators under forskolin, primary screen, cell-based, PC12, CRE-LacZ reporter, forskolin-stimulated (AID 1146); settings: luminescence, 4.5 h, higher = more signal, called active from +8 up or from −8 down;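 note: PC12 cells with 6xCRE LacZ reporter stimulated by forskolin 10 µM; beta-galactosidase reporter signal reflecting CREB driven transcription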
# [6] = target: Streptavidin (Streptomyces avidinii) (UniProt P22629); assay: streptavidin binders on small-molecule microarray, primary screen, artefact control for SMM compound annotation, biophysical, 635/667 nm fluorescence (AID 1147); settings: streptavidin binding, higher = more signal;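 note: signal reflects streptavidin binding to arrayed compounds as a control protein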
# Sequence of Streptavidin (Streptomyces avidinii) (P22629 whole entry, looked up): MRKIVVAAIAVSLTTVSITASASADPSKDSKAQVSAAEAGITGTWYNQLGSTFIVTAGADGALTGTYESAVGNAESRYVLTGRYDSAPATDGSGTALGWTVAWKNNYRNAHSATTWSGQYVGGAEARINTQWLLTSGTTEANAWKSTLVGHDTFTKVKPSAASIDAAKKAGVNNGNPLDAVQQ
# [7] = small-molecule binders of probe aInhba, primary screen, biochemical, small-molecule microarray, 635/667 nm fluorescence (AID 1148); settings: higher = more signal;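 note: score merges 667nm spot fluorescence with signal-to-noise for antibody binding to printed compounds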
# Torsin-1A (Homo sapiens) [8] = target: Torsin-1A (Homo sapiens) (UniProt O14656); assay: torsin A binders from cell lysate, primary screen, small-molecule microarray, wild-type, 635/667 nm (AID 1149); settings: COS7 hTOR1A-WT lysate, 635 nm fluorescence, higher = more signal
# Sequence of Torsin-1A (Homo sapiens) (O14656 whole entry, looked up): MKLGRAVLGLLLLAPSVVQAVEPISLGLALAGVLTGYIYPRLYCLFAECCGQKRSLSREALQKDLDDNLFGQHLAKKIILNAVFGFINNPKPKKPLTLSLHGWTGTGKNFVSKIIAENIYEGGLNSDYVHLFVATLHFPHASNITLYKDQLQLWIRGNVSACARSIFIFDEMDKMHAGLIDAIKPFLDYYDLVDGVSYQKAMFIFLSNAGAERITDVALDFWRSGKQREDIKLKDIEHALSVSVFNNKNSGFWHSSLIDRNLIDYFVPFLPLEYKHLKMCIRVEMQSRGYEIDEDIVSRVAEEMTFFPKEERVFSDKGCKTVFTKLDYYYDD
# Torsin-1A (Homo sapiens) [9] = target: Torsin-1A (Homo sapiens) (UniProt O14656); assay: small-molecule binders of mutant TOR1A in lysate, primary screen, cell lysate, small-molecule microarray, COS7 lysate, 635/667 nm fluorescence (AID 1150); settings: COS7 hTOR1A mutant lysate, 635 nm fluorescence, higher = more signal;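 note: score pools 667 nm emission and signal to noise measuring lysate protein binding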
# [10] = tested on: Sonic hedgehog protein (Shh); assay: small-molecule binders of Shh protein, primary screen, biochemical, small-molecule microarray, 635/667 nm fluorescence (AID 1151); settings: small-molecule microarray binding, 635 nm fluorescence; higher = more signal;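 note: Shh protein binding to compounds spotted on small-molecule microarray slides; score combines spot fluorescence intensity with signal-to-noise across triplicate slides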
SMILES,composite z-score [1],z-score [2],z-score [3],z-score [4],z-score [5],composite z-score [6],composite z-score [7],composite z-score (Torsin-1A (Homo sapiens) [8]),composite z-score (Torsin-1A (Homo sapiens) [9]),composite z-score [10]
C#CCCCON=C1[C@H]2CCn3c(=O)n(Cc4cc5c(cc4Cl)OCO5)c(=O)n3[C@H]2[C@H](O)[C@@H]2O[C@H]12,0.272,0.256 (inactive),-0.55 (inactive),-0.207 (inactive),0.959 (inactive),0.23,-0.0375,0.0703,0.248,1.08
CC1(C)O[C@H]2O[C@H]([C@H](O)CON=C3[C@H]4CCn5c(=O)n(-c6ccccc6)c(=O)n5[C@H]4[C@H](O)[C@@H]4O[C@H]34)[C@H](O)[C@H]2O1,0.0179,-0.279 (inactive),-0.295 (inactive),0.494 (inactive),0.771 (inactive),0.0676,-0.154,0.43,-0.0174,-0.217
CCOC(=O)CCN1C(=O)[C@H]2[C@@H]3C(=CC[C@H]2C1=O)C(=O)[C@H]1O[C@H]1[C@H]3O,-0.544,-5.94 (inactive),0.737 (inactive),0.79 (inactive),28.7 (active),-0.7,-0.253,-0.47,0.914,-0.87
CC(C)[C@@H](OCc1ccccc1)[C@H](C)CON=C1[C@H]2CCn3c(=O)n(-c4ccccc4)c(=O)n3[C@H]2[C@H](O)[C@@H]2O[C@H]12,0.186,-0.367 (inactive),1.21 (inactive),-0.408 (inactive),1.2 (inactive),0.164,-0.128,0.0645,0.41,0.89
Cc1cc2c(nc1C)CCCCN2CC(O)CN1CCCc2nc(-c3ccc(Br)cc3)ccc21 (stereo not given),0.0684,0.304 (inactive),-0.708 (inactive),0.744 (inactive),0.597 (inactive),0.639,0.0541,0.0636,0.154,1.1
COC(OC)[C@@H](C)[C@H](OC)[C@@H](C)[C@H](OC)c1ccccc1,0.3,-0.609 (inactive),-1.32 (inactive),1.46 (inactive),0.0401 (inactive),-0.211,-0.321,0.237,-0.252,0.155
CCN1C(=O)[C@H]2[C@H]3[C@H](O)[C@H](O)CC(=NOCC=C(C)CCC=C(C)C)[C@@H]3CC[C@H]2C1=O,0.288,-2.44 (inactive),0.17 (inactive),-0.115 (inactive),-0.157 (inactive),-0.43,-0.204,2.38,0.981,2.07
COC(=O)CC=C[C@@H](C)[C@@H](C=NOC(C)CN1CCCc2nc(C)c(C)cc21)NS(=O)(=O)c1ccc(C)cc1 (stereo not given in full),0.448,-0.214 (inactive),1.42 (inactive),0.0013 (inactive),0.541 (inactive),-0.176,0.0982,0.308,0.309,0.791
CCN1C(=O)[C@H]2[C@H]3[C@H](O)[C@H](O)CC(=NOC[C@@H](O)[C@H]4O[C@@H]5OC(C)(C)O[C@@H]5[C@H]4O)[C@@H]3CC[C@H]2C1=O,-0.0165,0.297 (inactive),0.685 (inactive),-0.975 (inactive),-0.799 (inactive),0.245,-0.246,0.382,0.205,0.374
CCc1cc2c(nc1CC)CCN(CCC(C)=NOCC[C@@H]1C=C[C@H](OC(C)=O)[C@@H](COC(C)=O)O1)C2,0.257,0.0095 (inactive),-0.0152 (inactive),3.88 (inactive),0.329 (inactive),1.78,0.127,2.66,1.66,1.32
CCN1C(=O)[C@H]2[C@H]3[C@H](O)[C@H](O)CC(=NNC(=O)OCc4ccccc4)[C@H]3CC[C@H]2C1=O,0.038,-0.0436 (inactive),0.877 (inactive),-0.119 (inactive),-0.497 (inactive),0.214,-0.0719,-0.211,0.223,-0.486
O=C1[C@H]2[C@H]3[C@H](O)[C@H](O)CC(=NO[C@@H]4O[C@H](CO)[C@@H](O)[C@H](O)[C@H]4O)[C@@H]3CC[C@H]2C(=O)N1c1cccc(Oc2ccccc2)c1,0.0469,0.353 (inactive),-0.774 (inactive),0.967 (inactive),0.314 (inactive),0.532,-0.0504,0.787,0.0995,0.828
COC(=O)[C@H](C)NC(=O)CCC1CC(OC(=O)NCc2ccc3c(c2)OCO3)CC2(CCCC(COC(=O)NCCCN3CCCC3=O)O2)O1 (stereo not given in full),0.151,-0.849 (inactive),-0.202 (inactive),0.108 (inactive),0.833 (inactive),0.53,0.111,0.447,0.323,0.78
CC(C)=NOC(C)CN1CCCc2nc(C)c(C)cc21 (stereo not given),0.299,0.431 (inactive),-0.905 (inactive),0.0757 (inactive),-0.263 (inactive),-0.0623,0.0074,0.111,0.386,1.35
CC(C)[C@@H](OCc1ccccc1)[C@H](C)C=NO[C@@H](C)c1cn([C@H](CO)Cc2ccccc2)nn1,-0.0307,-0.927 (inactive),0.496 (inactive),0.843 (inactive),-0.0785 (inactive),-0.0202,-0.107,0.752,0.441,0.26
CCN1C(=O)[C@H]2[C@H]3[C@H](O)[C@H](O)CC(=NO[C@H](C)c4cn([C@H](CO)Cc5ccccc5)nn4)[C@@H]3CC[C@H]2C1=O,0.217,0.399 (inactive),1.05 (inactive),-0.385 (inactive),-0.228 (inactive),0.307,-0.105,0.265,0.556,0.742

SMILES,composite z-score [1],z-score [2],z-score [3],z-score [4],z-score [5],composite z-score [6],composite z-score [7],composite z-score (Torsin-1A (Homo sapiens) [8]),composite z-score (Torsin-1A (Homo sapiens) [9]),composite z-score [10]
C[C@@H](c1ccccc1)N1C(=O)[C@H]2[C@H]3[C@H](O)[C@H](O)CC(=NOCc4ccccc4)[C@@H]3CC[C@H]2C1=O,0.0765,0.039 (inactive),1.01 (inactive),0.242 (inactive),-0.166 (inactive),0.665,-0.0762,-0.407,-0.325,-0.742
CC(CCC(=O)OC[C@H]1O[C@H](C#Cc2ccccc2)C=C[C@@H]1Oc1ccc(C)cc1)=NO[C@@H](C)c1cc(-c2c(C)cc(C)cc2C)no1,-0.693,-0.629 (inactive),-0.702 (inactive),0.085 (inactive),1.02 (inactive),-0.831,-0.242,-2.59,-1.74,-0.719
CCOC(=O)[C@H](Cc1ccccc1)NC(=O)CCC1CC(OC(=O)NCc2ccc3c(c2)OCO3)CC2(CCCC(COC(=O)NCCOC)O2)O1 (stereo not given in full),0.274,-3.06 (inactive),-0.212 (inactive),-0.256 (inactive),0.59 (inactive),0.91,-0.016,0.351,0.291,1.91
CC(CCN1CCCc2nc(C)c(C)cc21)=NO[C@H](C)c1cn([C@H](CO)Cc2ccccc2)nn1,0.22,-0.535 (inactive),0.13 (inactive),2.77 (inactive),-0.245 (inactive),-0.0592,0.0487,1,0.25,1.04
COC(=O)[C@H](C)NC(=O)CCC1CC(OC(=O)NCc2ccc3c(c2)OCO3)CC2(CCCC(COC(=O)NCCC(C)C)O2)O1 (stereo not given in full),0.151,-2.02 (inactive),-0.174 (inactive),-0.706 (inactive),-1.22 (inactive),0.232,-0.224,0.245,0.593,1.13
C[C@H]1CC[C@H]2C(=O)O[C@H](CO)CN2[C@@H]1c1ccc(Br)cc1,0.0217,-0.98 (inactive),-1.38 (inactive),-0.557 (inactive),-0.816 (inactive),0.0279,-0.202,0.345,-0.363,-0.0013
C=CC[C@@H]1C=C[C@H](ON=C(C)CCN2CCCc3nc(C)c(C)cc32)[C@@H](CO)O1,0.621,-0.686 (inactive),-0.0889 (inactive),-0.0824 (inactive),-0.299 (inactive),0.182,0.528,2.17,2.07,1.66
COC(=O)[C@H](C)NC(=O)CCC1CC(OC(=O)NCCc2ccc(F)cc2)CC2(CCCC(COC(=O)NCCOc3ccccc3)O2)O1 (stereo not given in full),0.399,-0.471 (inactive),0.706 (inactive),-0.0755 (inactive),-0.501 (inactive),0.56,-0.0059,0.37,0.379,1.46
COC(=O)[C@@H]1CC[C@H](C)[C@@H](c2ccc(Br)cc2)N1C(=O)C(F)(F)F,-0.237,-0.322 (inactive),-0.69 (inactive),0.565 (inactive),-0.344 (inactive),-0.307,-0.0944,-0.179,-0.835,-0.14
O=C1C[C@H](c2ccccc2)[C@H](c2ccc(Br)cc2)O1,0.0974,-1.52 (inactive),-1.42 (inactive),0.375 (inactive),-0.0385 (inactive),0.521,-0.128,-0.0753,-0.022,0.212
CCOC(=O)NN=C1C[C@@H](O)[C@@H](O)[C@@H]2[C@@H]3C(=O)N(c4ccc(F)cc4F)C(=O)[C@@H]3CC[C@H]12,0.199,-4.03 (inactive),-1.05 (inactive),-0.296 (inactive),0.409 (inactive),-0.0442,-0.0962,0.49,0.381,0.404
O=C1[C@H]2[C@H]3[C@H](O)[C@H](O)CC(=NO[C@@H]4O[C@H](CO)[C@@H](O)[C@H](O)[C@H]4O)[C@@H]3CC[C@H]2C(=O)N1C1CCCCC1,0.258,0.0805 (inactive),0.577 (inactive),0.342 (inactive),0.758 (inactive),0.247,0.0342,0.603,0.0159,0.635
CCOC(=O)[C@H](CC(C)C)NC(=O)CCC1CC(OC(=O)NCCc2ccc(F)cc2)CC2(CCCC(COC(=O)NCc3cccc4ccccc34)O2)O1 (stereo not given in full),-0.165,-0.731 (inactive),-0.596 (inactive),-0.889 (inactive),1.01 (inactive),1.57,-0.131,-0.169,0.184,0.601
CC=CC1=C(CO)[C@H](O)[C@H]2O[C@H]2[C@@H]1O,0.0984,-0.0795 (inactive),-0.549 (inactive),-0.525 (inactive),1.26 (inactive),0.162,1.37,0.587,0.131,0.875
CC(C)=CCCC(C)=CCON=C1C[C@@H](O)[C@@H](O)[C@@H]2[C@@H]3C(=O)N(c4cccc(Oc5ccccc5)c4)C(=O)[C@@H]3CC[C@H]12,-0.022,-1.47 (inactive),1.73 (inactive),-0.205 (inactive),-0.158 (inactive),-0.11,-0.128,0.575,0.704,1.51
